In PubChem BioAssay (NCI):
“And” between values parts separate entries of the source, which are not always exact repeats. Equal values may be shown once. Compounds without any hit were thinned out: in the full panel of roughly 83,000, 20% have a hit.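 Percent growth is the endpoint: 0 to 100 indicates growth inhibition (40 means 60% inhibition), 0 means no net growth, and negative values indicate cell death.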 The source made the active and inactive calls. How the source made its calls: active means growth percent below 10; inactive means the rest.

System: MDA-MB-468 breast
Assay: NCI-60 one-dose screen, 48 h (100 = growth as untreated, 0 = no growth, -100 = all killed)
Conditions: 10 µM unless noted

Row | Compound | growth
1 | COc1ccc(-n2nc(C)c3c(Nc4ccc(NC(=O)Nc5cccc(C(F)(F)F)c5)cc4)ncnc32)cc1 | -14% (active)
2 | NC1=CSC2=N/C(=C\c3ccc(Cl)cc3)C(=O)N12 | 64.5% (inactive)
3 | O=C1CSC2=NCCN12 | 105% (inactive) and 100% (inactive)
4 | C#C[C@]1(O)CC[C@H]2[C@@H]3CC=C4c5sc(Nc6ccc(OC)nc6)nc5CC[C@]4(C)[C@H]3CC[C@@]21C | 17.4% (inactive)
5 | N#Cc1ccc(C(F)(F)F)nc1N1CCC(C(=O)Nc2ccc(Cl)cc2)CC1 | 69.2% (inactive)
6 | CC(=O)OCC1OC(n2cnc3c(=S)nc(N)[nH]c32)C(OC(C)=O)C1OC(C)=O (stereo not given) | 68.5% (inactive)
7 | O=C(/C=C/CN1CCOCC1)Nc1cc2c(Nc3ccc(F)c(Cl)c3F)ncnc2cc1OCCOC(F)F | -17.6% (active)
8 | CC(NC(=O)Oc1cccc2ccccc12)c1ccccc1 (stereo not given) | 107% (inactive)
9 | C=CC(=O)OC1CCC(C(C)(C)CC)CC1 (stereo not given) | 108% (inactive)
10 | COC(=O)c1cc(O)c2c(c1C(=O)OC)C[C@H]1[C@@H]3CC=C4C[C@@H](O)CC[C@]4(C)[C@H]3CC[C@]21C | 35.3% (inactive)
11 | CCn1cc(C(=O)NN=C2CCCCCC2)c(=O)c2ccc(C)nc21 | 85.9% (inactive)
12 | CS(=O)(=O)CCNCc1ccc(-c2ccc3ncnc(Nc4ccc(OCc5cccc(F)c5)c(Cl)c4)c3c2)o1 | -56.5% (active)
13 | COc1ccc2cc(C3=CC(=O)CCC3)ccc2c1 | 100% (inactive)
14 | O=C1COCCN1c1ccc(NCc2cn(C(=O)c3ccc(Cl)cc3)c3ccccc23)cc1 | -66.6% (active)
15 | COc1cc(C(N)=O)cc(OC)c1OC | 103% (inactive)
16 | C=C1C(=O)O[C@H]2[C@H]1CC/C(COC(=O)NCCOCCOCC(=O)Nc1ccc(OC)c(C(N)=O)c1O)=C\CC[C@@]1(C)O[C@@H]21 | 17% (inactive)
17 | COc1c(NC=O)c2c(c([N+](=O)[O-])c1OC)C(=O)OC2 | 113% (inactive) and 93.1% (inactive)
18 | COc1ccc2c(c1)c(-c1nonc1-c1c[nH]c3ccc(Br)cc13)cn2C | 52.4% (inactive)
19 | Cc1nn(-c2ccc([N+](=O)[O-])cc2)c2ncnc(N/N=C/c3ccccc3O)c12 | -16.6% (active)
20 | O=C(Nc1ccncc1)C(=O)c1cn(S(=O)(=O)c2ccccc2F)c2ccccc12 | 16.4% (inactive)

Row | Compound | growth
21 | CC(C)(C)c1ccc(C(=O)Nc2sc3c(c2C(N)=O)CCC(O)C3)cc1 (stereo not given) | 32.3% (inactive)
22 | COc1ccc(/C=C2\Oc3cc(OCCCN4CCCCC4)ccc3C2=O)cc1OC | 76.4% (inactive)
23 | Cn1c2ccccc2c2c3c(c4c5ccccc5n(CCCCCC#N)c4c21)C(=O)N(O)C3=O | -49.5% (active)
24 | COc1ccc2c(c1)c(-c1nc(-c3c[nH]c4ncccc34)cs1)cn2CCCN1CCOCC1 | 42% (inactive)
25 | FC(F)(F)c1[nH]ncc1-c1nc2c(N3CCCCC3)cc3[nH]ncc3c2c2c1CCCC2 | -25.6% (active)
26 | CNc1nc2ncn(C)c2c(=O)[nH]1 | 101% (inactive)
27 | CN1C(=O)N(C)C2C1NN=c1s/c(=C\c3ccccc3F)c(=O)n12 (stereo not given) | 11.6% (inactive)
28 | COc1ccccc1NC1=C(N2CCCCC2)C(=O)c2ccccc2C1=O | 65.9% (inactive)
29 | CCN(CC)CC(C)Nc1ccc(C)c2sc3ccccc3c(=O)c12 (stereo not given) | 57.7% (inactive)
30 | N#C/C(=C1C=C/C(=N/O)C(Cl)=C/1)c1ccc(Cl)cc1 | -8.37% (active)
31 | Cc1ccccc1/C=C1\CN(C(=O)OC(C)(C)C)C/C(=C\c2ccccc2C)C1=O | 36.7% (inactive)
32 | O=C1N=c2ccccc2=C1c1sc(=Nc2ccccc2)n(Nc2ccccc2)c1O | 123% (inactive)
33 | COc1ccc(-c2nc(NC(=O)CS(=O)(=O)c3ccc(F)cc3)sc2C)cc1 | 32% (inactive)
34 | Cc1c(C)n(CC(O)CNC2CCCCC2C)c2ccccc12 (stereo not given) | -33.8% (active)
35 | NC(=O)c1cc(Cl)ccc1NC(=O)/C=C/c1ccccc1 | 30.7% (inactive)
36 | C=CCn1c(SCC(=O)Nc2ccc(C(=O)/C=C/c3ccc(Cl)cc3)cc2)nnc1-c1ccc(Cl)cc1 | 89% (inactive)
37 | COc1cc(-c2cc(-c3ccc(Nc4ncnc5cc(Cl)ccc45)cc3)nc(N3CCCCC3)n2)cc(OC)c1OC | 107% (inactive)
38 | CC(O)C(N)=O (stereo not given) | 107% (inactive)
39 | CN1CCN(Cc2ccc(NC(=O)c3[nH]ncc3Nc3ccnc4ccsc34)cc2)CC1 | 18.5% (inactive)
40 | Clc1ccc(-c2nnc(COc3ccccc3Cl)o2)cc1 | 93.7% (inactive)
